Only some compounds are listed: those with a hit (about 9.2% of all), similar ones and a draw of the others.
ELG1 repair inh: inhibitors of ELG1-dependent DNA repair in HEK293T cells. HEK293T ELG1-luciferase reporter, luminescence, 16 h; DNA damage induced by 5-fluorouridine. Potency, µM (series often up to 46.1 µM), actives largely listed as inhibitors. 330,000 tested, 2.3% active. AID 504467; further: nearly all actives have a fitted effect of over 55% in size
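Overnight (16 hr) co-exposure of 2,000 cells/well to 5-fluorouridine and compound at 37 °C preceded detection. Luciferase was quantified via ONE-Glo luminescence; loss of signal denotes inhibition.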
ELG1 genotoxic: induces genotoxicity in HEK293T cells with luciferase-tagged ELG1 | HEK293T ELG1-luciferase reporter, luminescence, 16 h | Potency, µM (highest dose often 46 µM), most hits filed as activators | 330,000 tested, 1.3% active | AID 504466; further: nearly all actives have a fitted effect of over 60% in size
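DMSO vehicle served as control against compound-treated ELG1-luciferase HEK293T cells; exposure lasted 16 hr at 37 °C and 5% CO2, followed by ONE-Glo luminescence detection after 30 min.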
SMN2 splice up: SMN2 splice variant enhancement; HEK293 SMN2-luciferase splicing reporter, luminescence, 30-36 h; Potency, µM (top dose mostly 46.1 µM), hits mostly activators; 210,000 tested, 2.8% active; further: nearly all actives have a fitted effect of over 55% in size
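HEK293 cells carry an SMN2 […]–luciferase reporter in which exon 7 inclusion puts luciferase in frame. Cells were plated 10-12 h before compound addition, then incubated 30-36 h at 37C. ONE-Glo luminescence was read; sodium butyrate at 4.5 mM final served as control.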
NPC1 prom act: NPC1 promoter activation; Huh7 NPC1 promoter luciferase reporter, 24 h; Potency, µM (top dose mostly 9.22 µM), hits mostly activators; 320,000 tested, 2.4% active; further: nearly all actives have a fitted effect of over 60% in size
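Luminescence from an NPC1 promoter-driven luciferase reporter in stably transfected Huh7 cells was measured after 24 h compound treatment at 37 °C, followed by 10 min ambient incubation with luciferase detection reagent.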
Rab9 promoter act: activates the Rab9 promoter; Huh7 Rab9 promoter-luciferase reporter, luminescence, 24 h; Potency, µM (top dose mostly 9.22 µM), usual class: activators; 320,000 tested, 2.8% active; AID 485297; further: nearly all actives have a fitted effect of over 60% in size
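Promoter activation is measured as luciferase luminescence in Huh7 cells stably transfected with a Rab9 promoter–luciferase construct, following 24 h compound exposure at 37 °C and 10 min reagent incubation at ambient temperature.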
FLuc counter: inhibits or activates purified firefly luciferase, miR-21 counter-screen; purified FLuc, Km substrates, luminescence inhibition; P08659; 360,000 tested, 6.9% active; Potency, µM (top dose mostly 57.5 µM), usual class: inhibitors; further: nearly all actives have a fitted effect of over 55% in size
Target sequence (P08659 whole entry, looked up): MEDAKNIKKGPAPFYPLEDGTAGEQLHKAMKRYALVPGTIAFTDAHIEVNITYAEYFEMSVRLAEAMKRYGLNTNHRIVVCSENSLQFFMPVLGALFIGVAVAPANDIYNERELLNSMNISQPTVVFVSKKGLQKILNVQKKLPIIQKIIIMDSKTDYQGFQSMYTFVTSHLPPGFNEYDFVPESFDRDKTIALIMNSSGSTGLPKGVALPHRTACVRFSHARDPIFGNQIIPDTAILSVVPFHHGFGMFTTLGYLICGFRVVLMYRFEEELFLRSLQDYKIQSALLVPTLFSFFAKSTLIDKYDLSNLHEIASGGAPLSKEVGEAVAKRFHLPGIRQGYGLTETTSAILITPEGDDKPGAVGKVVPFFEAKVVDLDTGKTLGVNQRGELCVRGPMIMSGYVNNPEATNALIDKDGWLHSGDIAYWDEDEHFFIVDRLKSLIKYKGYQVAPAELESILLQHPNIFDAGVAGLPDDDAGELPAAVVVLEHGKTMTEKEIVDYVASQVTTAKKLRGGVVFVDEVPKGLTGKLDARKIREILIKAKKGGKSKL
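Purified P. pyralis luciferase (10nM final) with 10uM D-luciferin and 10uM ATP (Km levels) in 50mM Tris acetate pH 7.5, 10mM Mg acetate, 0.01% Tween-20, 0.05% BSA; qHTS 6-point titration, ~60 µM downward; luminescence read.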
A number is an active result; n = inactive; u = inconclusive; x = no result shown; [ ] = dose if it differs, or a comment. The call rests on the fitted dose curve; in most records, active means well fitted curve in the direction sought with a large enough effect; inconclusive means small, poorly fitted or top-dose-only effect, or another doubt; inactive means no such curve, though single readings can be large; an effect the other way counts as inactive or inconclusive.

SMILES	ELG1 repair inh	ELG1 genotoxic	SMN2 splice up	NPC1 prom act	Rab9 promoter act	FLuc counter
Cc1noc(C)c1COC(=O)c1cccc(S(=O)(=O)N2c3ccccc3CC2C)c1 (stereo not drawn)	18µM	n	n	n	n	n
O=C1OCCC1Sc1nnc(-c2ccc(Br)cc2)o1 (stereo not drawn)	n	n	n	n	n	6µM
COc1ccc(S(=O)(=O)N2CCC(CN3C(=O)c4cccc5cccc(c45)C3=O)CC2)cc1	10µM	n	n[1.84 µM]	n	n	n
CC(C)c1ccc(N2C(=O)CSC23C(=O)N(C)c2ccccc23)cc1 (stereo not drawn)	x	x	x	x	x	n
O=C(c1csc(Nc2cccc3ccccc23)n1)N1CCCC1	n	n	x	n	n	n
N#Cc1c(N)nc(N2CCCC2)c(C#N)c1-c1ccc(Cl)cc1	u	n	n	n	n	n
O=C(COC(=O)c1ccccc1NC(=O)C1CC1)c1ccc2c(c1)OCCO2	n	n	n	n	u	1.7µM
N#Cc1c(NC(=O)c2nc3ncccn3n2)sc2c1CCCCC2	u	2.31µM	7.94µM	1.78µM	4.47µM	13.5µM
CCOC(CCn1c(SCc2ccc([N+](=O)[O-])cc2)nc2ccccc2c1=O)OCC	15µM	n	n	n	n	n
CC(=O)N1CCN(CC(=O)Nc2ccccc2C(=O)NCc2ccc(C)cc2)CC1	n	n	x	n	n	n
C=CCn1cnc2c(c1=O)c1nc3ccccc3nc1n2/N=C/c1ccccn1	12µM	n	n	n	n	n
COc1cc(OC)c(OC)cc1CNc1sc2c(c1C(=O)Nc1ccccc1OC)CCC2	x	x	x	x	x	n
CCOC(=O)c1csc(NC(=O)C2=COCCO2)n1	u	9.2µM	x	2.5µM	2.8µM	15µM
O=C(N/N=C/c1cccs1)c1cc(-c2ccc3ccccc3c2)n[nH]1	n	n	n	n	n	n
COc1cc2c(cc1OC)C1O[C@](CCCCN3C(=O)c4ccccc4C3=O)(C2)Oc2cc(C)n(Cc3ccccc3)c(=O)c21	x	x	x	n[1.84 µM]	n[1.84 µM]	n[11.5 µM]
Cn1ccsc1=NC(=O)c1ccc(CS(C)(=O)=O)cc1	u	n	x	n	n	u
COCCCN1C(=O)c2[nH]nc(-c3ccccc3O)c2C1c1ccc(OC)cc1 (stereo not drawn)	x	x	n	x	x	n
O=c1[nH][nH]cc1C=Nc1ccccc1O	n	n	u	n	n	n
Cn1cccc1/C=N/NC(=O)c1cc2ccccc2cc1O	u	u	x	u	u	19µM
CCCn1c(CN2CCN(C(=O)OCC)CC2)nc2cc(NC(C)=O)ccc21	n	n	x	n	n	n
O=C(Nc1nc2ccccc2[nH]1)Nc1ccccc1F	u	1.2µM	x	u	u	1.1µM
O=C(CCCn1c(=O)c2cccn2c2ccccc21)Nc1cc(C(F)(F)F)ccc1Cl	x	x	x	x	x	n
